Reference: PubChem BioAssay (NCATS)
Inconclusive results are not listed. Calls of active or inactive are those of the source. Calls follow the shape of the dose curve; as a rule, active = well fitted curve in the direction sought with a large enough effect; inconclusive = small, poorly fitted or top-dose-only effect, or another doubt; inactive = no such curve, though single readings can be large; an effect the other way counts as inactive or inconclusive.

Assays:
[1] = SDT Cancer Cell Toxicity qHTS against the NCATS CANVASS Library (AID 1347365); settings: SDT dog glioma viability, ATP luminescence, 72 h; at 46.1 µM (top of the series); also: nearly all actives have a fitted effect of over 60% in size
Excerpt: (§1) Natural products and their derivatives continue to be wellsprings of nascent therapeutic potential. However, many laboratories have limited resources for biological evaluation, leaving their previously isolated or synthesized compounds largely or completely untested. To address this issue, the Canvass library of natural products was assembled (https://tripod.nih.gov/canvass), in collaboration with academic and industry researchers, for quantitative high-throughput screening (qHTS) across a diverse set of cell-based and biochemical assays. […] The library was formatted into 1536-well plates and evaluated in 50 qHTS (in an 11-pnt concentration series) bioassays with broad scope of disease-relevant mechanisms. The resulting data set from 50 different assays was then systematically analyzed to identify overall trends and specific natural products with interesting biological activities. […] This assay uses ATP (luminescence) content to measure the cytotoxiciy of compounds on SDT dog glioma cancer cell line. […]
(§2) Cancer Cell Toxicity qHTS protocol: for cell lines G06, J3T, and SDT. […] Luminescence signal was acquired via the ViewLux plate reader (PerkinElmer) using a clear emission filter, 2 sec exposure, and 1x binning settings.

[2] = KB-3-1 Cancer Cell Toxicity qHTS against the NCATS CANVASS Library (AID 1347366); also: nearly all actives have a fitted effect of over 75% in size
Summary of the method: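 Cytotoxicity toward KB-3-1 cells (500/well, DMEM + 10% FBS) was scored by CellTiter-Glo luminescence following 72 hr exposure at 37C, with bortezomib titrated as control.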

[3] = qHTS for ATAD5 Agonist screened against the NCATS CANVASS Library (AID 1347367);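 also: luciferase reporter driven by ATAD5 which rises upon DNA damage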
Summary of the method: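 Genotoxicity was scored as increased ATAD5-luciferase luminescence in HEK293T after 16hr of exposure, with cell viability measured by fluorescence beforehand in the same well.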

[4] = G06 Cancer Cell Toxicity qHTS against the NCATS CANVASS Library (AID 1347368); settings: G06 dog glioma cells, viability ATP luminescence, 72 h; at 46.1 µM (top of the series); also: nearly all actives have a fitted effect of over 60% in size
Summary of the method: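 ATP luminescence (CellTiterGlo) readout of cytotoxicity. Canine G06 glioma cells, 500/well, 72 hr incubation at 37C with compounds; bortezomib titration served as control.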

[5] = MCF7 Cancer Cell Toxicity qHTS against the NCATS CANVASS Library (AID 1347369)
Summary of the method: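 This 72 hr qHTS scored MCF7 viability by CellTiterGlo luminescence, with 500 cells/well; bortezomib titration ran as control.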

[6] = qHTS for ATAD5 Antagonist screened against the NCATS CANVASS Library (AID 1347370);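 also: HEK293T cells carrying an ATAD5 luciferase reporter co-treated with 10 µM 5-fluorouridine; nearly all actives have a fitted effect of over 65% in size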
Summary of the method: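 HEK293T-ATAD5 luc reporter, 2000 cells/well; 5hr attach; cpd + 10 uM 5-FUrd; 16hr 37C, 5% CO2. Readouts: CellTiter-Fluor fluorescence (1hr), then Amplite luciferase luminescence (30min RT).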

[7] = J3T Cancer Cell Toxicity qHTS against the NCATS CANVASS Library (AID 1347371); settings: J3T dog glioma viability, ATP luminescence, 72 h; at 46.1 µM (top of the series)
Excerpt: as §1, with “J3T” for “SDT”
as §2

[8] = target: Nuclear receptor subfamily 1 group I member 3 (Homo sapiens) (UniProt Q14994); experiment: qHTS for Constitutive Androstane Receptor (CAR) Antagonist screened against the NCATS CANVASS Library (AID 1347372);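 also: cells stimulated with 50 nM CITCO agonist so inhibition reflects antagonism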
Summary of the method: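 Cells were seeded and left 4hr to attach, then received compound at 11 concentrations and 50 nM CITCO. Following 24hr incubation, fluorescence viability and luciferase luminescence were read sequentially.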

[9] = target: Nuclear receptor subfamily 1 group I member 3 (Homo sapiens) (UniProt Q14994); experiment: qHTS for Constitutive Androstane Receptor (CAR) Agonist screened against the NCATS CANVASS Library (AID 1347373);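 also: every well also contained 1.5 µM PK11195 alongside the test compound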
Summary of the method: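 Luciferase read-out (ONE-Glo, 30 min RT) of CYP2B6-2.2kb promoter activity in double-stable HepG2-hCAR cells after 24hr compound exposure with 1.5uM PK11195 present; viability measured first by CellTiter-Fluor.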

[10] = qHTS for Hypoxia signaling pathway (HIF-1) antagonists against the NCATS CANVASS Library (AID 1347374);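 also: HRE-bla ME-180 cells stimulated with cobalt chloride to stabilize HIF-1alpha; nearly all actives have a fitted effect of over 60% in size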
Summary of the method: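 Beta-lactamase reporter under HRE control in ME-180 cells; CoCl2 stimulus (60 uM solution as added), compounds 11-pt qHTS, 17 h 37C. CCF4 dye 2 h RT, 460/530 nm emission. CellTiter-Glo viability in same wells.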

Measured: outcome

Nuclear receptor subfamily 1 group I member 3 (Homo sapiens), sequence (Q14994 whole entry, looked up): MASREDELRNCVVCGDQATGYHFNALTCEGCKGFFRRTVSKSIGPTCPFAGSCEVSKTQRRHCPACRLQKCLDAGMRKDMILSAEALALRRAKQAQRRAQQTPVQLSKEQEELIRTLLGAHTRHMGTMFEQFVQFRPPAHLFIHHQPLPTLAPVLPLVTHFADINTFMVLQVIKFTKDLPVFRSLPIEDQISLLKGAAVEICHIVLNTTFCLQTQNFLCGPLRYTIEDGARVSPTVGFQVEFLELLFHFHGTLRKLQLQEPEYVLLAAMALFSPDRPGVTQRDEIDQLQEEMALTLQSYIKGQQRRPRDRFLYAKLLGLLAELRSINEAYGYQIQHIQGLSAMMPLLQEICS

NCC(O)c1ccc(O)cc1 (stereo not given)
inactive: all assays above
